# Measurements published in PubChem BioAssay (NCATS).
# Results filed as inconclusive are left out. The source made the active and inactive calls. Unless noted, calls follow the shape of the full dose curve.
# Legend:
# [1] = AP1 Signaling Pathway (AID 357; active = well fitted curve in either direction with a large enough effect, not every such curve was filed as active;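 also: ME-180 reporter cells stimulated with EGF at its EC50 level; % is scaled to controls: 0 for no effect and ±100 for the full control effect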); settings: ME-180 AP-1-bla reporter, EGF-induced, beta-lactamase ratio, 5 h
# Outline: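 Beta-lactamase reporter under AP-1 response element, ME-180 background. Stimulus: EC50 EGF. Compound exposure 5 h, 37 °C. Detection: CCF4, 2.5 h RT, 460/530 nm. Values: AC50 from titration.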
# [2] = NFAT Signaling Pathway (AID 444; active = well fitted curve in either direction with a large enough effect, not every such curve was filed as active;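 also: carbachol stimulus at about its EC50 of 1 µM final; % is scaled to controls: 0 for no effect and ±100 for the full control effect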); settings: Jurkat NFAT-bla M1, carbachol, beta-lactamase ratio, 5 h
# Outline: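 Read-out: CCF4 FRET ratio (460 nm/530 nm) after 1 h RT dye loading, used for %activity and AC50 from titration series. Cells: Jurkat NFAT-β-lactamase/M1 line, treated with compound plus 1 uM carbachol for 5 h, 37 °C.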
# [3] = target: Glucocorticoid receptor (Homo sapiens) (UniProt P04150); experiment: GR-GFP Redistribution (AID 450;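 active = compounds whose dose series gives a full or clear partial fitted curve of increased nuclear translocation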; also: potency is read from the fitted curve at half-maximal effect); settings: U2OS GR-GFP nuclear translocation, laser cytometry, 2 h
# [4] = target: Cytochrome P450 1A2 (Homo sapiens) (UniProt P05177); experiment: p450-cyp1a2 (AID 410); settings: recombinant CYP1A2, luciferin-ME demethylation, luminescence; series mostly up to 57 µM; also: potency is read from the fitted curve at half-maximal effect;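 as to activity change, negative = inhibition: -100% = full effect of reference inhibitor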
# Outline: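 Read-out is luminescence from luciferin produced by CYP1A2 demethylation of Luciferin-ME (100uM, at Km). Detection reagent stopped the 60 min NADPH-dependent reaction; signals were normalized to 57 uM furafylline.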
# [5] = Stat Signaling Pathway (AID 446; active = well fitted curve in either direction with a large enough effect, not every such curve was filed as active;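 also: ME-180 cervical cancer cells given 40 pM IL-6 alongside compound; SIE-controlled beta-lactamase reporter measured as 460/530 nm FRET emission ratio; % is scaled to controls: 0 for no effect and ±100 for the full control effect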); settings: ME-180 (cervical carcinoma) SIE beta-lactamase reporter, IL-6 stimulated, 5 h
# Outline: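 Emission at 460 and 530 nm (excitation 405 nm) reports SIE-controlled beta-lactamase in ME-180 cells. Cells received compound with 40 pM IL-6 for 5 hrs at 37 C; data scaled between 300 pM IL-6 and 125 nM JAK-inhibitor controls.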
# [6] = Cell Viability - BJ (AID 421); settings: BJ fibroblast viability, qHTS;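 also: potency is read from the fitted curve at half-maximal effect; cells exposed to compound for 40 hours at 37 °C before readout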
# Outline: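 Cytotoxicity in human BJ foreskin fibroblasts is scored as loss of cellular ATP after a 40-hour exposure, measured by luciferase luminescence. Controls are DMSO and 100 uM tamoxifen.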
# [7] = Cell Viability - Hek293 (AID 427;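 active = compounds whose dose-response curve shows a full or clear partial loss of cell viability, called from curve shape rather than a numeric limit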;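 also: potency is read from the fitted curve at half-maximal effect; cells exposed to compound for 40 hours at 37 °C before reading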); settings: qHTS
# Outline: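 qHTS, human embryonic kidney (adenovirus-transformed) cells; 40 hr cpd, 37 °C; CellTiter-Glo ATP luminescence. Norm: DMSO = 0, 100 uM tamoxifen = 100% inhibition. Hill-fit AC50.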
# [8] = Cell Viability - HepG2 (AID 433); settings: qHTS;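 also: potency is read from the fitted curve at half-maximal effect; potency for ATP loss meaning cytotoxicity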
# Outline: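 Read-out is luciferase-based quantitation of cellular ATP as a measure of viable HepG2 cells after 40 h treatment at 37 °C. Signal decrease is scaled between DMSO-only and 100 uM tamoxifen controls, with AC50 fitted by the Hill equation.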
# [9] = Cell Viability - MRC5 (AID 434); settings: MRC5 lung fibroblast viability, qHTS;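 also: potency is read from the fitted curve at half-maximal effect; cells exposed to compound for 40 hours at 37 °C; potency reflects cytotoxicity seen as loss of intracellular ATP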
# Outline: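 AC50 values come from Hill-equation fits of intracellular ATP loss, measured by CellTiter-Glo luminescence. Normal lung fibroblasts (MRC5) had 40 hr compound treatment at 37 C, normalized between DMSO and 100 uM tamoxifen.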
# [10] = Cell Viability - SK-N-SH (AID 435); settings: SK-N-SH neuroblastoma cell viability qHTS;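 also: potency is read from the fitted curve at half-maximal effect; compound exposure lasted 40 h at 37 °C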
# Outline: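 Luminescent ATP signal served as the viability read-out after 40 hours of compound treatment of human neuroblastoma SK-N-SH cells. Concentration-response data, scaled between DMSO and 100 uM tamoxifen, gave AC50 values by standard Hill modeling.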
# Sequence of Glucocorticoid receptor (Homo sapiens) (P04150 whole entry, looked up): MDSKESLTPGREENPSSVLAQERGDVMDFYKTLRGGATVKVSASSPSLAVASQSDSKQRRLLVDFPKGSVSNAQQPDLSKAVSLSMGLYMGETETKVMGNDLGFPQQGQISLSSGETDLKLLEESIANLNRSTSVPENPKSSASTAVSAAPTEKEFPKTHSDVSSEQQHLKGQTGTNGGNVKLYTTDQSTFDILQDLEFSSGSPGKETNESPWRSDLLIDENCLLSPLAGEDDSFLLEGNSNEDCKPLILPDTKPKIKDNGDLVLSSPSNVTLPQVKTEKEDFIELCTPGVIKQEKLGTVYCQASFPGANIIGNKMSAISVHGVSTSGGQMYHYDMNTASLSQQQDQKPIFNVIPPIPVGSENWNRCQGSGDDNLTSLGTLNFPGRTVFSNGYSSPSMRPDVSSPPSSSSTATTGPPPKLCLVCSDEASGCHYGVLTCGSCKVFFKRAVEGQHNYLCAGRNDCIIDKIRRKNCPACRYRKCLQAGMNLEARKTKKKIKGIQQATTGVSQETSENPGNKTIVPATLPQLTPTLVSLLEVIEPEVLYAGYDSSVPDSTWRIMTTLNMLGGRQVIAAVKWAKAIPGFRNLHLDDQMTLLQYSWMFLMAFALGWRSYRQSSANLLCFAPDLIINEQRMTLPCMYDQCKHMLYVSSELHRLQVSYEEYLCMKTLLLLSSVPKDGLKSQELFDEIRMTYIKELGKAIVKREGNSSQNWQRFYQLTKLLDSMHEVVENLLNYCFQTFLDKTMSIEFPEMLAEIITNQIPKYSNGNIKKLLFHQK
# Sequence of Cytochrome P450 1A2 (Homo sapiens) (P05177 whole entry, looked up): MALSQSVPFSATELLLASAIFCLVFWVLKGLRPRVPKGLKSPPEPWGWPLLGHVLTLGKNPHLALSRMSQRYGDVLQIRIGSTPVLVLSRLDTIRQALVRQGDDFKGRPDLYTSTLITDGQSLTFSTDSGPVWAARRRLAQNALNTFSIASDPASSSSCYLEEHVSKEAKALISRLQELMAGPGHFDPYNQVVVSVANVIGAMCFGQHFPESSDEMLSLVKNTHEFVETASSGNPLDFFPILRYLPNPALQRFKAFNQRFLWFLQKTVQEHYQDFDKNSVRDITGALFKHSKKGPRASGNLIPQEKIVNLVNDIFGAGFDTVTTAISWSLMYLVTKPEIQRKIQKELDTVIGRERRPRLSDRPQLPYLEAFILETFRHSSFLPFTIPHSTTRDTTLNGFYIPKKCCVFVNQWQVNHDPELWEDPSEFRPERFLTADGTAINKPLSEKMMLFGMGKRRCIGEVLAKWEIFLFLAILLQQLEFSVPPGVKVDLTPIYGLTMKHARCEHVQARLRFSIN
smiles,measurement,setting,value
CN[C@@H]1C[C@@H](c2ccc(Cl)c(Cl)c2)c2ccccc21,"activity change, negative = inhibition",[1]; at 38 µM (top of the series),23.3% (inactive)
same,"activity change, negative = inhibition",[2]; at 38 µM (top of the series),-14.3% (inactive)
same,Potency,[3],> 46 µM (inactive)
CC(=O)OCC1=C(C(=O)O)N2C(=O)[C@@H](N)[C@@H]2SC1,"activity change, negative = inhibition",[1]; at 17.2 µM (top of the series),2.29% (inactive)
same,Potency,[4],inactive
same,"activity change, negative = inhibition",[2]; at 17.2 µM (top of the series),-6.12% (inactive)
same,"activity, negative = inhibition",[5]; at 17.2 µM (top of the series),-1.03% (inactive)
same,Potency,[3],> 20.6 µM (inactive)
c1ccc(CCCN2CCN(CCOC(c3ccccc3)c3ccccc3)CC2)cc1,"activity change, negative = inhibition",[1]; at 38 µM (top of the series),-23% (inactive)
same,"activity change, negative = inhibition",[2]; at 38 µM (top of the series),-82.7% (active)
same,"activity, negative = inhibition",[5]; at 38 µM (top of the series),-17.9% (inactive)
same,Potency,[3],> 46 µM (inactive)
O=C(O)C(Cl)Cl,Potency,[6],> 92 µM (inactive)
same,Potency,[7],> 92 µM (inactive)
same,Potency,[8],> 92 µM (inactive)
same,Potency,[9],> 92 µM (inactive)
same,Potency,[10],> 92 µM (inactive)
CCCCCCCCc1ccc(O)cc1,Potency,[6],> 92 µM (inactive)
same,Potency,[7],> 92 µM (inactive)
same,Potency,[8],> 92 µM (inactive)
same,Potency,[9],> 92 µM (inactive)
same,Potency,[10],> 92 µM (inactive)
O=C(O)COc1ccccc1,Potency,[6],> 92 µM (inactive)
same,Potency,[7],> 92 µM (inactive)
same,Potency,[8],> 92 µM (inactive)
same,Potency,[9],> 92 µM (inactive)
same,Potency,[10],> 92 µM (inactive)
Cc1cc(O)ccc1Cl,Potency,[6],> 92 µM (inactive)
same,Potency,[7],> 92 µM (inactive)
same,Potency,[8],> 92 µM (inactive)
same,Potency,[9],> 92 µM (inactive)
same,Potency,[10],> 92 µM (inactive)
c1cc2ccc3cccc4ccc(c1)c2c34,Potency,[6],> 92 µM (inactive)
same,Potency,[7],> 92 µM (inactive)
same,Potency,[8],> 92 µM (inactive)
same,Potency,[9],> 92 µM (inactive)
same,Potency,[10],> 92 µM (inactive)
Cc1c(C(=O)c2cccc3ccccc23)c2cccc3c2n1[C@H](CN1CCOCC1)CO3,"activity change, negative = inhibition",[2]; at 38 µM (top of the series),-21.8% (inactive)
same,Potency,[3],> 46 µM (inactive)
CC(=O)[O][Hg][c]1ccccc1,Potency,[6],5.56 µM (active)
same,Potency,[7],2.24 µM (active)
same,Potency,[8],25.1 µM (active)
same,Potency,[9],10.9 µM (active)
same,Potency,[10],2.17 µM (active)
COc1ccc(C(=O)c2c(C)n(CCN3CCOCC3)c3cc(I)ccc23)cc1,Potency,[4],15.8 µM (active)
same,Potency,[3],> 46 µM (inactive)
C=CC(=O)NCNC(=O)C=C,Potency,[6],> 92 µM (inactive)
same,Potency,[7],> 92 µM (inactive)
same,Potency,[8],> 92 µM (inactive)
same,Potency,[9],> 92 µM (inactive)
same,Potency,[10],> 92 µM (inactive)
CCCCOC(=O)c1ccccc1C(=O)OCc1ccccc1,Potency,[6],> 92 µM (inactive)
same,Potency,[7],> 92 µM (inactive)
same,Potency,[8],> 92 µM (inactive)
same,Potency,[9],> 92 µM (inactive)
same,Potency,[10],> 92 µM (inactive)
CCCCC(CC)COC(=O)c1ccccc1C(=O)OCC(CC)CCCC (centres undefined),Potency,[6],> 92 µM (inactive)
same,Potency,[7],> 92 µM (inactive)
same,Potency,[8],> 92 µM (inactive)
same,Potency,[9],> 92 µM (inactive)
same,Potency,[10],> 92 µM (inactive)
O=[N+]([O-])c1c2ccccc2cc2ccccc12,Potency,[6],> 92 µM (inactive)
same,Potency,[7],> 92 µM (inactive)
same,Potency,[8],> 92 µM (inactive)
same,Potency,[9],> 92 µM (inactive)
same,Potency,[10],> 92 µM (inactive)
COc1ccc(C(c2ccc(OC)cc2)C(Cl)(Cl)Cl)cc1,Potency,[6],> 92 µM (inactive)
same,Potency,[8],> 92 µM (inactive)
same,Potency,[9],> 92 µM (inactive)
same,Potency,[10],> 92 µM (inactive)
Nc1ccc(Sc2ccc(N)cc2)cc1,Potency,[6],> 92 µM (inactive)
same,Potency,[7],> 92 µM (inactive)
same,Potency,[8],> 92 µM (inactive)
same,Potency,[9],> 92 µM (inactive)
same,Potency,[10],> 92 µM (inactive)
Nc1ccc(Cl)cc1N,Potency,[6],> 92 µM (inactive)
same,Potency,[7],> 92 µM (inactive)
same,Potency,[9],> 92 µM (inactive)
C1CCC(NC2CCCCC2)CC1,Potency,[6],> 92 µM (inactive)
same,Potency,[7],> 92 µM (inactive)
same,Potency,[8],> 92 µM (inactive)
same,Potency,[9],> 92 µM (inactive)
same,Potency,[10],> 92 µM (inactive)
O=[N+]([O-])c1c(Cl)c(Cl)cc(Cl)c1Cl,Potency,[6],> 92 µM (inactive)
same,Potency,[7],> 92 µM (inactive)
same,Potency,[8],> 92 µM (inactive)
same,Potency,[9],> 92 µM (inactive)
same,Potency,[10],> 92 µM (inactive)
CCOC(=O)c1cncn1[C@H](C)c1ccccc1,Potency,[3],> 46 µM (inactive)
O=S(=O)(c1ccc(Cl)cc1)c1ccc(Cl)cc1,Potency,[6],> 92 µM (inactive)
same,Potency,[7],> 92 µM (inactive)
same,Potency,[8],> 92 µM (inactive)
same,Potency,[9],> 92 µM (inactive)
same,Potency,[10],> 92 µM (inactive)
O=[N+]([O-])c1cc([N+](=O)[O-])c2ccccc2c1,Potency,[6],> 92 µM (inactive)
same,Potency,[7],> 92 µM (inactive)
same,Potency,[8],> 92 µM (inactive)
same,Potency,[9],> 92 µM (inactive)
same,Potency,[10],> 92 µM (inactive)
CN(C)NC(=O)CCC(=O)O,Potency,[6],> 92 µM (inactive)
same,Potency,[7],> 92 µM (inactive)
same,Potency,[8],> 92 µM (inactive)
same,Potency,[9],> 92 µM (inactive)
same,Potency,[10],> 92 µM (inactive)
